This is an account of results in ChEMBL document CHEMBL1961873, “Compounds: GSK PKIS; Assays: Nanosyn kinase panel” (2012).

Assay [1] concerns Proto-oncogene tyrosine-protein kinase receptor Ret (Homo sapiens), P07949 [Y791F]. The conditions noted are these: at 1 µM.
The target of assay [2] is Macrophage-stimulating protein receptor (Homo sapiens) (UniProt Q04912). The conditions noted are these: at 0.1 µM.
Assay [3] shares this target. The conditions noted are these: at 1 µM.
The target in assay [4] is Proto-oncogene tyrosine-protein kinase ROS (Homo sapiens) (UniProt P08922). The conditions noted are these: at 0.1 µM.
Assay [5] shares this target. The conditions noted are these: at 1 µM.
Assay [6] concerns the target Proto-oncogene tyrosine-protein kinase Src (Homo sapiens) (UniProt P12931). The conditions noted are these: at 0.1 µM.
Assay [7] has the same target. The conditions noted are these: at 1 µM.
Assay [8] deals with Tyrosine-protein kinase Srms (Homo sapiens) (UniProt Q9H3Y6). The conditions noted are these: at 0.1 µM.
Tyrosine-protein kinase Srms (Homo sapiens), sequence (Q9H3Y6 whole entry): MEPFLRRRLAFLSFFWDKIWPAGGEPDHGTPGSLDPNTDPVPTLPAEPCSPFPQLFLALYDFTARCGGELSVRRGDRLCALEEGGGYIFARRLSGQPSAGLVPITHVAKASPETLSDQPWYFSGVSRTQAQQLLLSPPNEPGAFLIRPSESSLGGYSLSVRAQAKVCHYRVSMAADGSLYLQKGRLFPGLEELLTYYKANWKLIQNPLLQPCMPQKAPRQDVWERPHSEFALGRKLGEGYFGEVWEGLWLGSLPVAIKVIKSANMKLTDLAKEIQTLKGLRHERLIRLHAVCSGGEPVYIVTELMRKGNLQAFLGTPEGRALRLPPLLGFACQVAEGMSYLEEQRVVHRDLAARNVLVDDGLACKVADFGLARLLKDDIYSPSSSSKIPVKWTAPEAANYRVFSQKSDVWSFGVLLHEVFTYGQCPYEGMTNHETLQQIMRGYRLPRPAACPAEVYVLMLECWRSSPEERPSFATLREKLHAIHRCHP
Assay [9] shares this target. The conditions noted are these: at 1 µM.
Assay [10] addresses Tyrosine-protein kinase SYK (Homo sapiens) (UniProt P43405). The conditions noted are these: at 0.1 µM.

For orientation: inhibition means the relative decrease from the control value, in per cent.

Proto-oncogene tyrosine-protein kinase receptor Ret (Homo sapiens), P07949 [Y791F], sequence (P07949 whole entry Y791F): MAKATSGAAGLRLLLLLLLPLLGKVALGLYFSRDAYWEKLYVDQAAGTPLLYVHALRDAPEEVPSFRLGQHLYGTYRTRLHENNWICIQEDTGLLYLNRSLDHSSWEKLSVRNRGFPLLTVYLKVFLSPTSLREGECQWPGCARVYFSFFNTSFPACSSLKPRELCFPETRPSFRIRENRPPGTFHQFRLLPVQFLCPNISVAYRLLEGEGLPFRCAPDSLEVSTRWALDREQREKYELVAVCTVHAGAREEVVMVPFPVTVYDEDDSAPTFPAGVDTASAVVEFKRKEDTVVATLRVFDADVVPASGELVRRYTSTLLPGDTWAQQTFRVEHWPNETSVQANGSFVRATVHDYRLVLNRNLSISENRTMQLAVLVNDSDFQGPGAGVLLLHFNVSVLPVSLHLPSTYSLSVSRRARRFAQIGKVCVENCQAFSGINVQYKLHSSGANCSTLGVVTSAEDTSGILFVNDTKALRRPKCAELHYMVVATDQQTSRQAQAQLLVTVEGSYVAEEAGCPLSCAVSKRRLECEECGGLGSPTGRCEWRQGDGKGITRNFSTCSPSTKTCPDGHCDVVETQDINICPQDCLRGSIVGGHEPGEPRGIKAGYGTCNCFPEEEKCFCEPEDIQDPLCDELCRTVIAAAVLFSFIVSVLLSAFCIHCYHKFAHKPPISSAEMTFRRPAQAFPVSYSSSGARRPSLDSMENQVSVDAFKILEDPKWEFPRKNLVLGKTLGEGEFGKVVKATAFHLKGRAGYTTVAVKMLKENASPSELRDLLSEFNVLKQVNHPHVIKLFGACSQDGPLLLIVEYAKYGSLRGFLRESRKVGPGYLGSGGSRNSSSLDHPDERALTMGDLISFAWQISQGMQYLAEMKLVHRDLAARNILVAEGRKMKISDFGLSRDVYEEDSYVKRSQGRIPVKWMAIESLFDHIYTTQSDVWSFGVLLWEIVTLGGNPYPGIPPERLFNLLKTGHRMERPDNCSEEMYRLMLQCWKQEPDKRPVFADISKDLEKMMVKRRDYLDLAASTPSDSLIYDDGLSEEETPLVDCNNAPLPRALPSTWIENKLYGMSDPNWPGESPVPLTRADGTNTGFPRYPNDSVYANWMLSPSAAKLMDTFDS
Proto-oncogene tyrosine-protein kinase Src (Homo sapiens), sequence (P12931 2-536 limits assumed): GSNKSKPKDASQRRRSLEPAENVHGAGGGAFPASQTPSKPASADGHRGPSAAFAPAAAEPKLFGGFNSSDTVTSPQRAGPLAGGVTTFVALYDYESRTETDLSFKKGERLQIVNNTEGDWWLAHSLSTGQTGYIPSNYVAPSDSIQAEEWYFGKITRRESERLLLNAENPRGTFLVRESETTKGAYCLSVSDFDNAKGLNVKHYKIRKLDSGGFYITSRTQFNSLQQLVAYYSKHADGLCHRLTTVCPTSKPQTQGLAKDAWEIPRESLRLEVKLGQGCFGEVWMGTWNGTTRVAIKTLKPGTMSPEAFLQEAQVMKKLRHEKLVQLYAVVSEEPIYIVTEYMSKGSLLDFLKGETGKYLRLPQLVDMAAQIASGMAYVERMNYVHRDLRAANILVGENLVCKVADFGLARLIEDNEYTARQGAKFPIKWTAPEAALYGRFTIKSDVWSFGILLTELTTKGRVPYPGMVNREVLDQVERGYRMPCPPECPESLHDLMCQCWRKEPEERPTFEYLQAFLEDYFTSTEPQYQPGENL
Macrophage-stimulating protein receptor (Homo sapiens), sequence (Q04912 25-304 limits assumed): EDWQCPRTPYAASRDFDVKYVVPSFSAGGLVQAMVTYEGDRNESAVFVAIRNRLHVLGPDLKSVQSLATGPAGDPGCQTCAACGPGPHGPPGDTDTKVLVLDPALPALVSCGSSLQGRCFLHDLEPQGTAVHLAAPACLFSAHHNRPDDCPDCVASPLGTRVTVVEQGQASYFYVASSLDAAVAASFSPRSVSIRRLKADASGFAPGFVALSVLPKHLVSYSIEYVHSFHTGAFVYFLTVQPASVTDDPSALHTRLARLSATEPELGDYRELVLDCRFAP
Macrophage-stimulating protein receptor (Homo sapiens), sequence (Q04912 310-1400 limits assumed): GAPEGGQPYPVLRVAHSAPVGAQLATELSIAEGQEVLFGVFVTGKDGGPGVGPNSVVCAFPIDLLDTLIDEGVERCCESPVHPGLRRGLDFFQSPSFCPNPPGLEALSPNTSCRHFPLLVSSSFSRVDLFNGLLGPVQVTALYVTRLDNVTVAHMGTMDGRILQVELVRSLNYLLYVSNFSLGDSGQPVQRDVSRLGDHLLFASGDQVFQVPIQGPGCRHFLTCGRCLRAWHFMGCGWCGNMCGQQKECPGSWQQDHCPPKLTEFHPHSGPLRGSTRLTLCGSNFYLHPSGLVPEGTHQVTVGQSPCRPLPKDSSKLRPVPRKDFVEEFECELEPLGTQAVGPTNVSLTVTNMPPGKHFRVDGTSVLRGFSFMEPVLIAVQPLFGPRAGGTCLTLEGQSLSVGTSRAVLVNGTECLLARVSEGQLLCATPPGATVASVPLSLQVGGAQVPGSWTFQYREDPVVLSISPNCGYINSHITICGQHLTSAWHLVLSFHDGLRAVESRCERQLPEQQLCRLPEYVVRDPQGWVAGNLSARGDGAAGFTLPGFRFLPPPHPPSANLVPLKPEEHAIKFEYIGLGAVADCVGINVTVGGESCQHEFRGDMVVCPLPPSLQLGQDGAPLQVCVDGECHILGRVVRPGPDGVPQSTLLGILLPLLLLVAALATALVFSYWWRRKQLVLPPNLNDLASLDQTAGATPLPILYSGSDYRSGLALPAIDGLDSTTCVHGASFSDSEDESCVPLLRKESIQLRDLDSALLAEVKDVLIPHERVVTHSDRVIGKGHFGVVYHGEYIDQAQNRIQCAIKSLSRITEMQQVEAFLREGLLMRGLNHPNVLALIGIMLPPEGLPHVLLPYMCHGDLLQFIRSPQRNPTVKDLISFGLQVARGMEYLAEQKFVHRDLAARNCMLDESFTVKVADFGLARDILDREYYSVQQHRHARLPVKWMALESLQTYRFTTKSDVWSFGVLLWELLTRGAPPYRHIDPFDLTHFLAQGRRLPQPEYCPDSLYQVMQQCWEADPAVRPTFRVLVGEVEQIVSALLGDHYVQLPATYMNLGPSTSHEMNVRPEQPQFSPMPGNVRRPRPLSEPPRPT

For `COc1ccc(-c2ccncc2)cc1C(N)=O`, the inhibition in assay [1] was found to be 6.78%; in assay [2], 9.12%; in assay [3], 1.15%; in assay [4] it was 5.72%; in assay [5], 17.5%; in assay [6], 11.3%. Moreover, the inhibition was 12.4% in assay [7], -0.54% in assay [8], -5.88% in assay [9] and -1.18% in assay [10].

On to `COc1ccc(-c2nn3ncccc3c2-c2ccnc(Nc3ccc(Cl)c(C(F)(F)F)c3)n2)cc1`, for which the inhibition is 13.3% in assay [1]; -1.78% in assay [2]; 2.44% in [3]; 2.34% in assay [4]; 2.35% in assay [5]; 1.05% in [6]. Further, the inhibition is 9.68% in assay [7], 0.23% in assay [8], 1.79% in [9] and -1.43% in assay [10].

As for `Fc1cccc(COc2ccc(Nc3ncnc4cc(-c5ccc[nH]5)sc34)cc2Cl)c1`, the inhibition in [1] came to 15.8%; in assay [2], 4.56%; in [3] it was 4.33%; in assay [4], 9.9%; in assay [5] it was 12.1%; in assay [6], 3.22%. Moreover, the inhibition was 6.79% in [7], -0.83% in assay [8], 1.08% in [9] and 1.5% in assay [10].

With `CCN1CCC(CC(=O)Nc2n[nH]c3nc(-c4cccs4)c(Br)cc23)CC1`, the inhibition is -0.99% in [1]; 0.5% in [2]; 6.29% in [3]; -0.25% in assay [4]; -0.04% in assay [5]; 15.4% in assay [6]. In addition, the inhibition was -4.33% in assay [7], -1.72% in [8], -0.34% in [9] and -1.06% in [10].

`COc1cc(C=NNc2ncnc3c2cnn3-c2ccccc2)ccc1O`: the inhibition came to 75.1% in assay [1]; 23.7% in [2]; 64.5% in [3]; 7.09% in [4]; 31.2% in assay [5]; 28.6% in [6]. Moreover, the inhibition is 79% in assay [7], 1.17% in assay [8], 4.56% in assay [9] and -2.75% in assay [10].

`COC(=O)Nc1nc2cc(Oc3cccc(NC(=O)Nc4cc(C(F)(F)F)ccc4F)c3)ccc2[nH]1`: the inhibition is 38.9% in assay [1]; 6.28% in assay [2]; -2.46% in assay [3]; 1.83% in assay [4]; 2.46% in assay [5]; 9.23% in assay [6]. Also, the inhibition in assay [7] was 5.13%; in assay [8] it was 0.35%; in assay [9], -1.15%; in [10], 0.17%.

As to `Cn1cc(C=C2C(=O)Nc3cccnc32)c2ccccc21`, the inhibition in assay [2] was 3.7%; in [3], 0.13%; in assay [4], 4.42%; in assay [5], 10.1%; in assay [6], 12.8%; in assay [7] it was 42.2%. For the same compound, the results for the inhibition in [8], in assay [9] and in assay [10] were -1.82%, 0.18% and 3.56%, respectively.

Regarding `NC(=O)c1ccc(-c2nc(-c3ccccn3)c(-c3ccc4c(c3)OCO4)[nH]2)cc1`, the inhibition is 13.7% in assay [1]; -0.12% in assay [2]; -1.49% in assay [3]; 2.07% in assay [4]; 2.89% in assay [5]; 3.87% in assay [6]. Also, the inhibition was found to be 4.86% in [7], 2.17% in assay [8], 1.98% in assay [9] and 0.63% in assay [10].

As to `CC(C)=Cc1cccc2c1/C(=N/Nc1ccc(S(N)(=O)=O)cc1)C(=O)N2`, the inhibition in assay [1] was 50.3%; in [2], 2.03%; in [3] it was 4.1%; in assay [4], -0.28%; in [5], 20%; in [6] it was 10.8%. Further, the inhibition in [7] worked out at 46.4%; in assay [8] it was 3.21%; in [9] it was 4.02%; in assay [10], 2.78%.

As for `CC1=C(C(=O)Nc2ccc3[nH]ncc3c2)C(c2ccc(Cl)c(Cl)c2)CC(=O)N1` (stereo not drawn), the inhibition in [1] was 25.4%; in [2] it was 3.91%; in assay [3], 15%; in assay [4], 2.14%; in [5], 8.67%; in assay [6], 17.4%. Also, the inhibition in assay [7] was 24.9%; in assay [8], 1.99%; in assay [9] it was -3.08%; in assay [10] it was -3.45%.

`CCn1c(-c2nonc2N)nc2c(N3CCCC3)nccc21`: the inhibition in [1] is 2.26%; in assay [2], 1.7%; in assay [3] it was 0.95%; in assay [4] it was 4.19%; in [5] it was 4.49%; in [6] it was -2.23%. Further, the inhibition is -2.52% in [7], 0.27% in assay [8], 0.26% in assay [9] and -1.66% in assay [10].

Regarding `COc1ccccc1Nc1ncc(-c2ccccc2)o1`, the inhibition in assay [2] came out at 6.08%; in [3], 1.59%; in [4], 5.04%; in assay [5] it was 11.2%; in [6], 8.59%; in assay [7], 11.2%. The inhibition in [8] is -1.24%; in assay [9] it was 2.11%; in assay [10], -1.37%.

With `Cc1nn(C)c2cc(N(C)c3ccnc(Nc4cccc(S(N)(=O)=O)c4)n3)ccc12`, the inhibition was 46.8% in assay [1]; 5.47% in assay [2]; 22.4% in assay [3]; 63.2% in assay [4]; 80.2% in assay [5]; 11.1% in [6]. In addition, the inhibition in assay [7] is 49.5%; in [8], 0.83%; in [9], 9.11%; in assay [10] it was -6.41%.

For `CCn1c(-c2nonc2N)nc2ccncc21`, the inhibition came out at 1.54% in [1]; 0.89% in [2]; 0.11% in assay [3]; 2.31% in assay [4]; 2.5% in assay [5]; 8.34% in [6]. The inhibition in assay [7] was 4.59%; in [8], -0.44%; in assay [9], -0.79%; in assay [10] it was 0.22%.

As for `O=C1NC(=O)C(N2CCc3ccccc32)=C1c1ccc(Cl)cc1`, the inhibition in assay [1] was 10.4%; in [2], -2.48%; in assay [3], 2.52%; in assay [4] it was 10.9%; in [5], 14.1%; in assay [6], 5.94%. Also, the inhibition is 15.5% in assay [7], -2.77% in [8], 0.25% in assay [9] and -4.42% in [10].

`COc1ccc2cc(-c3c(-c4ccncc4)nc(-c4ccc([S+](C)[O-])cc4)n3C)ccc2c1` (stereo not drawn): the inhibition in assay [1] is -4.94%; in assay [2], 4.56%; in assay [3], 4.27%; in assay [4] it was 4.08%; in assay [5] it was 5.77%; in [6], 4.77%. Further, the inhibition in assay [7] is 8.58%; in assay [8], -0.98%; in assay [9] it was -1.29%; in [10], -1.34%.

With `CS(=O)(=O)CCN(CC#N)Cc1ccc(-c2ccc3ncnc(Nc4ccc(OCc5cccc(F)c5)c(Cl)c4)c3c2)o1`, the inhibition in assay [1] was found to be 3.1%; in assay [2] it was 0.07%; in [3] it was 0.14%; in assay [4], 6.53%; in [5] it was 4.3%; in assay [6], 3.38%. The inhibition in [7] was 4.01%; in assay [8] it was 1.13%; in [9], -1.83%; in assay [10], 1.85%.
